Among the data in PubChem BioAssay are viability values, retold here.

Unmarked numbers belong to inactive results. The source made the active and inactive calls.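 The calls were made as follows: active = normalized viability below 100% at a tested concentration; inactive = the rest.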

In general, viability refers to a read-out of living cells in per cent, often relative to untreated cells.

One test is described as follows: ovarian cancer cell viability with rucaparib, profiling panel, oncology-focused library, rucaparib conditional (AID 1508598). The conditions noted are these: patient-derived ovarian cancer cells, CellTiter-Glo viability, 144 h; at 0.0781 µM; OCI-P5x cells; without rucaparib; active compounds read low. A general note: In ATP-based viability assays light output follows the ATP content of the culture.
`CNC(=O)c1cc(Oc2ccc(NC(=O)Nc3ccc(Cl)c(C(F)(F)F)c3)c(F)c2)ccn1`: the viability was 110%.
As to `O=C(CCCCCCC(=O)Nc1ccc([C@H]2O[C@@H](CSc3nc(-c4ccccc4)c(-c4ccccc4)o3)C[C@@H](c3ccc(CO)cc3)O2)cc1)NO`, the viability was 106%.
Still for that read-out and setting: the same measure for `CNC(=O)c1cc(COc2nnc(Nc3ccc(Cl)cc3)c3ccoc23)ccn1`: 109%.
On to `CS(=O)(=O)N1CCc2c(-c3cnc(N)nc3)nc(N3CCOCC3)nc21`, for which the viability was 110%.
In the case of `Nc1ccn([C@@H]2O[C@H](CO)[C@@H](O)C2(F)F)c(=O)n1`, the viability is 25.3% (active).

Still in this test, the particulars now being: patient-derived ovarian cancer cells, CellTiter-Glo viability, 144 h; at 0.313 µM; OCI-C5x cells; with rucaparib 10 µM; active compounds read low; 100% = cells with rucaparib alone.
In the case of `CNC(=O)c1cc(Oc2ccc(NC(=O)Nc3ccc(Cl)c(C(F)(F)F)c3)c(F)c2)ccn1`, the viability is 104%.
Take `O=C(CCCCCCC(=O)Nc1ccc([C@H]2O[C@@H](CSc3nc(-c4ccccc4)c(-c4ccccc4)o3)C[C@@H](c3ccc(CO)cc3)O2)cc1)NO`: the viability is 116%.
Still for that read-out and setting: the same measure for `CNC(=O)c1cc(COc2nnc(Nc3ccc(Cl)cc3)c3ccoc23)ccn1`: 108%; for `CS(=O)(=O)N1CCc2c(-c3cnc(N)nc3)nc(N3CCOCC3)nc21`: 91.8% (active).
With `Nc1ccn([C@@H]2O[C@H](CO)[C@@H](O)C2(F)F)c(=O)n1`, the viability is 36.8% (active).
